Experimental data published in the supplement of paper PMC6555819.

Experiments:
Assay in all cases: PBM binding z-score (relative to random genomic background probes); higher = stronger binding; sequences stand for … in GC…GCGATTGACAGCGTAGAATGAAGG
[1] = system: FXR:RXRa (NR concentration 270 nM, RXRa partner concentration 90 nM)
Method in brief: (§1)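 Ligand-free nuclear receptor dimers were bound for 1 h to custom Agilent 4×180K protein-binding microarrays. Detection used antibodies against each partner (one per run). Binding z-scores rest on regression-normalized fluorescence, with random background probes as the reference.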

[2] = system: LXRa:RXRa (NR concentration 270 nM, RXRa partner concentration 90 nM)
Method in brief: as §1

[3] = system: LXRa homodimer (NR concentration 270 nM)
Method in brief: as §1

[4] = system: LXRb:RXRa (NR concentration 270 nM, RXRa partner concentration 90 nM)
Method in brief: as §1

[5] = system: LXRb homodimer (NR concentration 270 nM)
Method in brief: as §1

[6] = system: PPARg:RXRa (NR concentration 180 nM, RXRa partner concentration 90 nM)
Method in brief: as §1

[7] = system: PPARg:RXRa 270nM:90nM, anti-RXR (NR concentration 270 nM, RXRa partner concentration 90 nM)
Method in brief: as §1

[8] = system: PPARg:RXRa 30nM:10nM, anti-RXR (NR concentration 30 nM, RXRa partner concentration 10 nM)
Method in brief: as §1

[9] = system: PPARg:RXRa 90nM:30nM, anti-RXR (NR concentration 90 nM, RXRa partner concentration 30 nM)
Method in brief: as §1

[10] = system: PPARg:RXRa DBDmut IVT, anti-RXR (DBD mutation: RXRa K156A/R161A, NR concentration 270 nM, RXRa partner concentration 90 nM)
Method in brief: as §1

[11] = system: PPARg:RXRa IVT, anti-PPARg (NR concentration 270 nM, RXRa partner concentration 90 nM)
Method in brief: as §1

[12] = system: PPARg DBDmut:RXRa IVT, anti-PPARg (DBD mutation: PPARg1 K132A/R137A, NR concentration 270 nM, RXRa partner concentration 90 nM)
Method in brief: as §1

[13] = system: PPARg DBDmut IVT, anti-PPARg (DBD mutation: PPARg1 K132A/R137A, NR concentration 270 nM)
Method in brief: as §1

[14] = system: PPARg homodimer (NR concentration 180 nM)
Method in brief: as §1

[15] = system: PXR homodimer (NR concentration 270 nM)
Method in brief: as §1

[16] = system: RARa:RXR (NR concentration 270 nM, RXRa partner concentration 90 nM)
Method in brief: as §1

[17] = system: RARa homodimer (NR concentration 270 nM)
Method in brief: as §1

[18] = system: RARb:RXRa (NR concentration 270 nM, RXRa partner concentration 90 nM)
Method in brief: as §1

[19] = system: PXR:RXRa (NR concentration 270 nM, RXRa partner concentration 90 nM)
Method in brief: as §1

[20] = system: PPARa:RXRa (NR concentration 270 nM, RXRa partner concentration 90 nM)
Method in brief: as §1

Row | Sequence | PBM binding z-score [1] | PBM binding z-score [2] | PBM binding z-score [3] | PBM binding z-score [4] | PBM binding z-score [5] | PBM binding z-score [6] | PBM binding z-score [7] | PBM binding z-score [8] | PBM binding z-score [9] | PBM binding z-score [10] | PBM binding z-score [11] | PBM binding z-score [12] | PBM binding z-score [13] | PBM binding z-score [14] | PBM binding z-score [15] | PBM binding z-score [16] | PBM binding z-score [17] | PBM binding z-score [18] | PBM binding z-score [19] | PBM binding z-score [20]
1 | AGTGAAAGTTCAGGACGAGGTAACGTAAAGCACG | 3.78 | 3.69 | 1.17 | 1.94 | 0.34 | 3.61 | 4.03 | 1.48 | 2.89 | -0.565 | 1.36 | 0.759 | 0.589 | 1.57 | 1.41 | 2.9 | 0.544 | 4.14 |  | 
2 | CCGACTGGGTCAAAGGTTACCATACTCAGTACGA | 4.79 | 4.3 | 0.367 | 4.02 | -0.508 | 12 | 10.2 | 9.87 | 11.1 | 6.05 | 7.26 | 1.18 | 0.000446 | 1.89 | -0.223 |  | 0.785 | 4.1 | 5.14 | 
3 | CGAACTAGGTCAAAGGGCAGTGAAAGGCGACGTA | 5.16 | 3.62 | -0.00961 | 2.68 | -0.302 |  | 10.2 | 10.2 | 11.2 | 8.19 | 8.52 |  | 0.155 | 2.2 | -0.191 | 4.78 | -0.269 | 4.31 | 2.96 | 
4 | CCGAGTAGGTTACGAGCGGGCATTCAGTGCGAAT | 0.242 | 7.14 | 0.879 | 4.08 |  | 0.617 | 0.819 | -0.546 | 0.27 | 4.42 | 2.97 |  |  | 0.117 | 0.506 | 0.0464 | -0.596 | 0.908 | 1.73 | 0.9
5 | ATATGTAGGTGAAGGGTCATTCAGGTTGGTTCGC | 4.21 | 4.29 | 1.74 | 3.78 | 1.03 |  | 11.2 | 11.3 | 12.7 | 8.51 | 8.85 | 6.44 | 4.69 | 6.22 | 2.24 | 5.79 | 1.46 | 3.3 | 5.27 | 
6 | CTATGTAGGTTAAGGGGGTCATTTAGTTTGAAAG | 5.01 | 4.94 | 3.42 | 6.37 |  | 8.48 | 7.62 | 6.07 | 7.54 | 7.59 | 7.5 |  |  | 3.59 | 10.3 | 5.8 | 1.96 | 3.51 | 5.59 | 5.83
7 | CATCCAAGGTCAAAGGTCAGTGAAGAGATGACGG | 8.63 | 7.28 | 5.11 | 7.03 | 3.15 | 11.1 | 9.75 | 8.73 | 10.8 | 4.07 | 6.54 | 2.71 | 3.63 | 5.52 | 2.53 |  | 3.93 |  | 7.36 | 
8 | CCTTACGGGTCTCTCCAGGTTATAGCATCGGAGT | 0.0576 | 2.63 | 0.136 | 0.0193 | -0.526 | -0.0815 | -0.225 | -0.385 | -0.47 | 0.165 | 0.161 | -0.412 | -0.96 | 0.354 | -0.138 | 0.923 | 0.0233 | 0.15 | 0.294 | 
